Data on one sequence can be found in paper PMC7862700, “An all-to-all approach to the identification of sequence-specific readers for epigenetic DNA modifications on cytosine”.

Test in all cases: DAPPL (digital affinity profiling via proximity ligation, sequencing); 10 mM Tris-HCl pH 7.5, 50 mM NaCl, 1 mM DTT, 4% glycerol, room temperature, 30 min; GST-TFs on glutathione beads, 16-mer random dsDNA library, 0.1% formaldehyde crosslink after washing; high values mean tight binding
The target in test [1] is T1, FLI1 (Homo sapiens, UniProt Q01543 1-452).
T1 sequence: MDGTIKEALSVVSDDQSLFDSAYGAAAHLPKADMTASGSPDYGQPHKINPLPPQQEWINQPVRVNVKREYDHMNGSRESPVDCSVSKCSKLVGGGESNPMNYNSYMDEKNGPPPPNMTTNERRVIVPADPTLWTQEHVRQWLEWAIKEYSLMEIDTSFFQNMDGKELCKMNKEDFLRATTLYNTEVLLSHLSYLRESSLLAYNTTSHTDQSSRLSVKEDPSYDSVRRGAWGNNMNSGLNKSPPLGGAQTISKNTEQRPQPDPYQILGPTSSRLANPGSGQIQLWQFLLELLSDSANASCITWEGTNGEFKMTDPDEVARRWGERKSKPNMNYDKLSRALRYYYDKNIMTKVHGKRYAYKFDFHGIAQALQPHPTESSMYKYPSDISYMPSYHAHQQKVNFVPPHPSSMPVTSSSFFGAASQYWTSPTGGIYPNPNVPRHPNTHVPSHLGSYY
The following applies: protein: recombinant; tags: N-terminal GST; dsDNA, one strand shown. Summed up:
(§1)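 Sequencing on an Illumina NextSeq500 followed washing, crosslinking with 0.1% formaldehyde, proximity ligation (BsaI/T4 ligase, 1 h, 37 °C) and PCR amplification of pools that had been incubated for 30 min at room temperature with 200 nmole of a random double-stranded 16-mer DNA library in Tris/NaCl/DTT/glycerol buffer. Each pool held DNA-barcoded human transcription factors, expressed in yeast as GST fusions and captured on glutathione beads, plus a tag-only sample. Binding signal is a hexamer's read frequency for a factor divided by its frequency in the tag-only sample.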

Test [2] has as its target T2, ELK1 (Homo sapiens, UniProt P19419 1-428).
T2 sequence: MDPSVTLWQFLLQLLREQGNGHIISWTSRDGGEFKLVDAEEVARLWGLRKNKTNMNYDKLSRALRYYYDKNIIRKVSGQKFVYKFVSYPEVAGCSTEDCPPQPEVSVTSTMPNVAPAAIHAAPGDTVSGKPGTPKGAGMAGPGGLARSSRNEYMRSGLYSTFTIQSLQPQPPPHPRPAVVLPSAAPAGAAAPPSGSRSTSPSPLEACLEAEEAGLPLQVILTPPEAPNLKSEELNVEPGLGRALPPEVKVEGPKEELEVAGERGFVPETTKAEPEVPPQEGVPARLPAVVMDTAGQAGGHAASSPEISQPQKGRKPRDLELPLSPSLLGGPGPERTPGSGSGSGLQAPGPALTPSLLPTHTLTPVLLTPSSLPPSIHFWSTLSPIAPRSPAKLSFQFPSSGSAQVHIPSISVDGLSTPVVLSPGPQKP
The following applies: protein: recombinant; tags: N-terminal GST; dsDNA, one strand shown. Summed up: as §1

In test [3] the target is T3, GABPA (Homo sapiens, UniProt Q06546 1-454).
T3 sequence: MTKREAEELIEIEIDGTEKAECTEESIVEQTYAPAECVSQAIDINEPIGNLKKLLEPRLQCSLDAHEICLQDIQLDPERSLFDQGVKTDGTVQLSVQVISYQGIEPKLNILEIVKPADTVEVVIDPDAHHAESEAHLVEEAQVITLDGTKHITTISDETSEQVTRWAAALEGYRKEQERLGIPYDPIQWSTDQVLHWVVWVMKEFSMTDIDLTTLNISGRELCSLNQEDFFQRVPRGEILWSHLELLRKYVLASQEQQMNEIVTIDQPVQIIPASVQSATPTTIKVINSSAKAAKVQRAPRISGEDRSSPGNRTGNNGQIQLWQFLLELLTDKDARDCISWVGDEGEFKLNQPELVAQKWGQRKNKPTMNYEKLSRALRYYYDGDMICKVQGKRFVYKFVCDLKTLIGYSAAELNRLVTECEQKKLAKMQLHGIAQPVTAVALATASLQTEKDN
Particulars: protein: recombinant; tags: N-terminal GST; dsDNA, one strand shown. Summed up: as §1

The target of test [4] is T4, ERG (Homo sapiens, UniProt P11308 1-479).
T4 sequence: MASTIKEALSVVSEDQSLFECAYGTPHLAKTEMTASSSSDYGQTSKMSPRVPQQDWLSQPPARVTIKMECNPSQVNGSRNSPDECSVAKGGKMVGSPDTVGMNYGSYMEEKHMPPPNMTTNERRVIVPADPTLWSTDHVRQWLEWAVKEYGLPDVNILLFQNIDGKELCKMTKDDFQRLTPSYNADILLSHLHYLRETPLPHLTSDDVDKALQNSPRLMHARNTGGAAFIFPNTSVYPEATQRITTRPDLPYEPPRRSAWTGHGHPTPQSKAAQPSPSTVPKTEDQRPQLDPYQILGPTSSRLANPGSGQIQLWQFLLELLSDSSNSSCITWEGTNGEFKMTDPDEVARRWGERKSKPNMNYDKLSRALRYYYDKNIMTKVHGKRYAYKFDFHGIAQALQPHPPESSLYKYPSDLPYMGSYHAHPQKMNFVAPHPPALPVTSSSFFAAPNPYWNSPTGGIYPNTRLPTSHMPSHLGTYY
The following applies: protein: recombinant; tags: N-terminal GST; dsDNA, one strand shown. The gist of the method:
as §1

Test [5] has as its target ELF1 (Homo sapiens, UniProt P32519 1-619). Particulars: protein: recombinant; tags: N-terminal GST; dsDNA, one strand shown. Summed up: as §1
The target in test [6] is T5, EHF (Homo sapiens, UniProt Q9NZC4 1-300).
T5 sequence: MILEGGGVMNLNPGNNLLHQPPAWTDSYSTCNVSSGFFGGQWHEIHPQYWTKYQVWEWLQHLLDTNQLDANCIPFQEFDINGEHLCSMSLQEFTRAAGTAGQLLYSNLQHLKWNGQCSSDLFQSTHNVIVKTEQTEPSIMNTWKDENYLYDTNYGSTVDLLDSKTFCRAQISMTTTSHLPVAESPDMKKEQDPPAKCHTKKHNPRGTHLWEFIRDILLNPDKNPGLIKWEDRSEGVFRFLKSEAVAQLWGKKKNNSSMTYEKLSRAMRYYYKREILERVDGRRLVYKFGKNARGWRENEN
Particulars: protein: recombinant; tags: N-terminal GST; dsDNA, one strand shown. Summed up: as §1

Test [7] has as its target SPI1 (Homo sapiens, UniProt P17947 1-270). Particulars: protein: recombinant; tags: N-terminal GST; dsDNA, one strand shown. Summed up: as §1
Test [8] addresses SPIB (Homo sapiens, UniProt Q01892 1-262). Particulars: protein: recombinant; tags: N-terminal GST; dsDNA, one strand shown. The gist of the method:
as §1

For test [9], the target named is T6, ELK3 (Homo sapiens, UniProt P41970 1-407).
T6 sequence: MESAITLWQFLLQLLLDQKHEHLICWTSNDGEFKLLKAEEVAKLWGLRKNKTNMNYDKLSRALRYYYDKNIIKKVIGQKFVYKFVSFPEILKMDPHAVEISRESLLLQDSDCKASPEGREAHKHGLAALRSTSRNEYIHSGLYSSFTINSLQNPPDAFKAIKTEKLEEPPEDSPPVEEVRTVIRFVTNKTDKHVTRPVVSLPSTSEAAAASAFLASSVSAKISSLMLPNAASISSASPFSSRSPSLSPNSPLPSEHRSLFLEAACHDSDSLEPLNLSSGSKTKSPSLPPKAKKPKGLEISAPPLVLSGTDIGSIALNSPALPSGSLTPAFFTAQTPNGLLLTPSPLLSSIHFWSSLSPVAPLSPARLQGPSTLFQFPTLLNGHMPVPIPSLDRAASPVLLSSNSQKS
The following applies: protein: recombinant; tags: N-terminal GST; dsDNA, one strand shown. Summed up: as §1

The target in test [10] is T7, FEV (Homo sapiens, UniProt Q99581 1-238).
T7 sequence: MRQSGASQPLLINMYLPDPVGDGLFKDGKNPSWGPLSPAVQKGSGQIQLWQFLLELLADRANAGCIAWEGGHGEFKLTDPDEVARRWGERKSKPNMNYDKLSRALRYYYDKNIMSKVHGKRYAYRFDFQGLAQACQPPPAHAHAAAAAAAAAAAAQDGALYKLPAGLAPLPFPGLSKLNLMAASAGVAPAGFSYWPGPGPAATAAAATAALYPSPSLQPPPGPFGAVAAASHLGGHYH
The following applies: protein: recombinant; tags: N-terminal GST; dsDNA, one strand shown. Summed up:
as §1

The target of test [11] is ETV5 (Homo sapiens, UniProt P41161 1-510). The following applies: protein: recombinant; tags: N-terminal GST; dsDNA, one strand shown. The gist of the method:
as §1

Test [12] has as its target HSF1 (Homo sapiens, UniProt Q00613 1-529). Particulars: protein: recombinant; tags: N-terminal GST; chain copies: 3; dsDNA, one strand shown. The gist of the method: as §1
Test [13] has as its target T8, SPIC (Homo sapiens, UniProt Q8N5J4 1-248).
T8 sequence: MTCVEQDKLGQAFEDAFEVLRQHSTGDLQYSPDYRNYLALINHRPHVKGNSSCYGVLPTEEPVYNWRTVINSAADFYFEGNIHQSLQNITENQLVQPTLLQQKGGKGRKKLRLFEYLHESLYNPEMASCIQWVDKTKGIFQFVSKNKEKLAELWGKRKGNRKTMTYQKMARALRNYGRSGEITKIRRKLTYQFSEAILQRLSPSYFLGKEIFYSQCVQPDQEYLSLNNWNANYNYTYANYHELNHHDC
The following applies: protein: recombinant; tags: N-terminal GST; dsDNA, one strand shown. The gist of the method:
as §1

Test [14] addresses ELF4 (Homo sapiens, UniProt Q99607 1-663). The following applies: protein: recombinant; tags: N-terminal GST; dsDNA, one strand shown. Summed up: as §1
Test [15] addresses T9, ELK4 (Homo sapiens, UniProt P28324-2 1-405).
T9 sequence: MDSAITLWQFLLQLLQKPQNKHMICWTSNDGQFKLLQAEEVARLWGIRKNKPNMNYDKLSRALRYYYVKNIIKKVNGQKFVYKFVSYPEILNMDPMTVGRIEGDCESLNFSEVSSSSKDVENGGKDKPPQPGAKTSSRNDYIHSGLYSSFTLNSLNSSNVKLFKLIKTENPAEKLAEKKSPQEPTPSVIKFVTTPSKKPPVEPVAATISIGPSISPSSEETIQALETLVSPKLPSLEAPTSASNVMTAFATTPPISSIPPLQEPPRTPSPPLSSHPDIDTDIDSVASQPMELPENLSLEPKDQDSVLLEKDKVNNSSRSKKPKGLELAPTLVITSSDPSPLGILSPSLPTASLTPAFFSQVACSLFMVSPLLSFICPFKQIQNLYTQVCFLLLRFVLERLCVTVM
The following applies: protein: recombinant; tags: N-terminal GST; dsDNA, one strand shown. Summed up:
as §1

The target in test [16] is T10, ETV2 (Homo sapiens, UniProt O00321 1-342).
T10 sequence: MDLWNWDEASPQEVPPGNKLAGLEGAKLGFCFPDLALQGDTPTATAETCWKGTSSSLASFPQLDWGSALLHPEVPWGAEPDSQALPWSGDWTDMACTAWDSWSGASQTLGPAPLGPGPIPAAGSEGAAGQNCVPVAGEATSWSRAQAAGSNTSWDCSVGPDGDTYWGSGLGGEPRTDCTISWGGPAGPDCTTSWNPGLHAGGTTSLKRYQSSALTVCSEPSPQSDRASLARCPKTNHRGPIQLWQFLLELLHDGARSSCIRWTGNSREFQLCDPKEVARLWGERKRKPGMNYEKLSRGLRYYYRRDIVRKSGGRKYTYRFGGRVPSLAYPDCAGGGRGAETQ
Particulars: protein: recombinant; tags: N-terminal GST; dsDNA, one strand shown. The gist of the method:
as §1

For test [17], the target named is T11, ELF3 (Homo sapiens, UniProt P78545 1-371).
T11 sequence: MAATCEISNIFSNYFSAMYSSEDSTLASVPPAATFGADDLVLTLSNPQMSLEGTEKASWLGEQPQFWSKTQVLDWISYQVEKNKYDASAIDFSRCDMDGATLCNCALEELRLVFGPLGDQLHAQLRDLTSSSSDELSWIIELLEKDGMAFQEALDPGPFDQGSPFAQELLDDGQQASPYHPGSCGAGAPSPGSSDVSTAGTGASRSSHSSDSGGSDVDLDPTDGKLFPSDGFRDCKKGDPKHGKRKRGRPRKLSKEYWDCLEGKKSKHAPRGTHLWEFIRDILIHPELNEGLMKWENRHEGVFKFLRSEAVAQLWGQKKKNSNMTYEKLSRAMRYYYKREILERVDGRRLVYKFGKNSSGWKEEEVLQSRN
Particulars: protein: recombinant; tags: N-terminal GST; dsDNA, one strand shown. The gist of the method:
as §1

Test [18] deals with ETV1 (Homo sapiens, UniProt P50549 1-477). Particulars: protein: recombinant; tags: N-terminal GST; dsDNA, one strand shown. Summed up:
as §1

HSF1, sequence (Q00613 whole entry): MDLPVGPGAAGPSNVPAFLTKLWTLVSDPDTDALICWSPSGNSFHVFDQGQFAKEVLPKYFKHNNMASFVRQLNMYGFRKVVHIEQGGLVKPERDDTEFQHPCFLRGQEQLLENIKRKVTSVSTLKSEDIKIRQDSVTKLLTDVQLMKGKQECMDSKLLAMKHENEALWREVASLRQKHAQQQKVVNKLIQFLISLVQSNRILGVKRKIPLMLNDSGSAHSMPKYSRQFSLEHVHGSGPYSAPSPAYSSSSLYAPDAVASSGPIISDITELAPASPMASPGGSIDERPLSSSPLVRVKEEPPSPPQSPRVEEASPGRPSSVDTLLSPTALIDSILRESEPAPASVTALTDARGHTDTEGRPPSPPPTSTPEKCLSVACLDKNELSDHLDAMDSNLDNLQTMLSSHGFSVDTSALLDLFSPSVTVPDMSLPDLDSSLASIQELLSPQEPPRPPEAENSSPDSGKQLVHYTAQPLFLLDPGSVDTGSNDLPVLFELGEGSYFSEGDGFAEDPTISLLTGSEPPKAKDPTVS
ELF4, sequence (Q99607 whole entry): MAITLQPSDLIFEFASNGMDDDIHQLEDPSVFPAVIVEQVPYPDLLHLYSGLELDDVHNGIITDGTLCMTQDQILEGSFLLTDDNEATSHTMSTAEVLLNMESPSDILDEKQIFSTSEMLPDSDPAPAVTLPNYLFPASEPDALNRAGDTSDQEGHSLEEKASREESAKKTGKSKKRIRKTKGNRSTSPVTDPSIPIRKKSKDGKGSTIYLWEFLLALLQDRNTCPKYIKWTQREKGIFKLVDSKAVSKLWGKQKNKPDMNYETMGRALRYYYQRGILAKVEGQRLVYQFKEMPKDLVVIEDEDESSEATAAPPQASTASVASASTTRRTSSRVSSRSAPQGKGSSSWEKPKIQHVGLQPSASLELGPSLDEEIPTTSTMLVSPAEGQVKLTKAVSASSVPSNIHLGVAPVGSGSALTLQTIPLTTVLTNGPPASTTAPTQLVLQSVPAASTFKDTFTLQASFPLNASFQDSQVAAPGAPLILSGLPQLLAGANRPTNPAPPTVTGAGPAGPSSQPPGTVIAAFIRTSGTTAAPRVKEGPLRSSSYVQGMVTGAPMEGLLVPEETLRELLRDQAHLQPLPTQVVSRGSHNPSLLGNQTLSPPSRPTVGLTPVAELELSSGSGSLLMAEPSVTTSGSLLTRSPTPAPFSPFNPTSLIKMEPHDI
ELF1, sequence (P32519 whole entry): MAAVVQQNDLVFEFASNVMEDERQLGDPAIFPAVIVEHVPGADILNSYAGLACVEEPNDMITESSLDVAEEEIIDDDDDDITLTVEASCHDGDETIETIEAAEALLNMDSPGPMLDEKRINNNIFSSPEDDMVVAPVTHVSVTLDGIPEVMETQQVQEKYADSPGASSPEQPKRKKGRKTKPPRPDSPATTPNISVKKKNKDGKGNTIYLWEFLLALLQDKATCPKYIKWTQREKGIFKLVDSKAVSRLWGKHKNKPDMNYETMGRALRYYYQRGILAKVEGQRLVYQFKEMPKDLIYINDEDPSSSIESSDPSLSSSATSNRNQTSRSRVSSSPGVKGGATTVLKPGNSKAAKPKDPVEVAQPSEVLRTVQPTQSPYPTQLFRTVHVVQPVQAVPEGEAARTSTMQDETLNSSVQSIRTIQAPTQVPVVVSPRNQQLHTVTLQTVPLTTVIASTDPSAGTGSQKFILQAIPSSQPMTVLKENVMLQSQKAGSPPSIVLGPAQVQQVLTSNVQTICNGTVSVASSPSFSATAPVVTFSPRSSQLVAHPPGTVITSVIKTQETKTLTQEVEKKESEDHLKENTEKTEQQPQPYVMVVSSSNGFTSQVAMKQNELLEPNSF
ETV5, sequence (P41161 whole entry): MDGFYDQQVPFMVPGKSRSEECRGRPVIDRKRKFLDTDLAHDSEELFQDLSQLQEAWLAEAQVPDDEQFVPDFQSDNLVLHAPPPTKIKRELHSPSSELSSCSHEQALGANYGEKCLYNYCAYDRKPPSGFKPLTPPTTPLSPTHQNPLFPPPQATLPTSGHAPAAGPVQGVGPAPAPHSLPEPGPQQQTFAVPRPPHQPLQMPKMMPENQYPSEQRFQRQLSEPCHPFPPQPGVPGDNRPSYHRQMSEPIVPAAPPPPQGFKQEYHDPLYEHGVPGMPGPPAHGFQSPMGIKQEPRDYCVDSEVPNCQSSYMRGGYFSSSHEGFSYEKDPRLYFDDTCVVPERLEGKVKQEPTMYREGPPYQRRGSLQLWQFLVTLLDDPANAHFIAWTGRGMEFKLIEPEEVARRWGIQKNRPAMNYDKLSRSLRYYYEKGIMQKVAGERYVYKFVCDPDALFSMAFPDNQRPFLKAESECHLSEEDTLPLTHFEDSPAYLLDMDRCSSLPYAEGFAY
ETV1, sequence (P50549 whole entry): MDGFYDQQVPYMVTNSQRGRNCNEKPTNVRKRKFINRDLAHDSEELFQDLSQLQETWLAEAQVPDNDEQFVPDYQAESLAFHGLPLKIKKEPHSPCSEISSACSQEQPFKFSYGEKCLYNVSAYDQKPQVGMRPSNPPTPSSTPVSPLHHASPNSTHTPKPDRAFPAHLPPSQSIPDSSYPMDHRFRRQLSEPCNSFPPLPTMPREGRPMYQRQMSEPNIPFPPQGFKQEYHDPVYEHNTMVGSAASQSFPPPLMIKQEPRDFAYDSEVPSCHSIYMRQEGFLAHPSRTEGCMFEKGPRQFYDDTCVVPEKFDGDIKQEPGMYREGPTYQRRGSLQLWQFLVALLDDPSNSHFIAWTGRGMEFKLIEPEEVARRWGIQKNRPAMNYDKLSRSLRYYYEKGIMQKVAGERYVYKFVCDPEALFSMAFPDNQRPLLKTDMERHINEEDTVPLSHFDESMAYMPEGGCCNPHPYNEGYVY
SPIB, sequence (Q01892 whole entry): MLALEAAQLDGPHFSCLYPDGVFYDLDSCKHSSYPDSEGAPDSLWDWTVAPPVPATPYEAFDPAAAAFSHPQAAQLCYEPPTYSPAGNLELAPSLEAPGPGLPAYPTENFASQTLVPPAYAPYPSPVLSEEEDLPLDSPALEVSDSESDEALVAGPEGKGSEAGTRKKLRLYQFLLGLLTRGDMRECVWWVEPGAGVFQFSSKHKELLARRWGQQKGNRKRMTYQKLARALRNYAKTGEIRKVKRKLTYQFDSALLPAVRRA

AAGGAA: the binding signal was 1.19 fold enrichment (6-mer frequency, TF over GST control) in test [1]; 1.27 fold enrichment (6-mer frequency, TF over GST control) in [2]; 1.2 fold enrichment (6-mer frequency, TF over GST control) in [3]; 1.44 fold enrichment (6-mer frequency, TF over GST control) in [4]; 1.25 fold enrichment (6-mer frequency, TF over GST control) in [5]; 1.48 fold enrichment (6-mer frequency, TF over GST control) in test [6]. For the same sequence, the binding signal was 1.48 fold enrichment (6-mer frequency, TF over GST control) in test [7]; 1.29 fold enrichment (6-mer frequency, TF over GST control) in test [8]; 1.21 fold enrichment (6-mer frequency, TF over GST control) in test [9]; 1.19 fold enrichment (6-mer frequency, TF over GST control) in test [10]; 1.35 fold enrichment (6-mer frequency, TF over GST control) in [11]; 1.17 fold enrichment (6-mer frequency, TF over GST control) in test [12]. The binding signal in [13] was 1.36 fold enrichment (6-mer frequency, TF over GST control); in test [14] it was 1.25 fold enrichment (6-mer frequency, TF over GST control); in [15] it was 1.12 fold enrichment (6-mer frequency, TF over GST control); in [16], 1.31 fold enrichment (6-mer frequency, TF over GST control); in [17] it was 1.66 fold enrichment (6-mer frequency, TF over GST control); in test [18], 1.24 fold enrichment (6-mer frequency, TF over GST control).
